Screens deposited in PubChem BioAssay by National Center for Advancing Translational Sciences (NCATS).
BRCA1 expr up: BRCA1 expression activation; MCF7-BRCA1-FFLuc reporter, luminescence, 48 h; response scale: scaled: vehicle 0%, 10 µM genistein 100%; Potency, µM (highest dose often 46.1 µM), inactives show at the highest dose activation, most hits filed as activators; 1.1% of 380,000 active; AID 624202; further: potency means the concentration at half of the fitted maximal effect; nearly all actives have a fitted effect of over 80% in size
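MCF7-BRCA1-FFLuc, 2000 cells/well; 2 h attach, 37 °C/5% CO2; compound 48 h; luciferase substrate 15 min; luminescence end-point. Norm. to genistein 10 microM max activation and DMSO; concentration-response curves fitted.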
TSG101-PTAP inh: blocks PTAP/TSG101 interaction to inhibit HIV-1 budding | Potency, µM (top dose mostly 115 µM), without a hit: top-dose activity change, negative = inhibition, hits mostly inhibitors | 340,000 tested, under 10 active | Fluorescence polarization, FITC-PTAP peptide / Tsg101 binding | AID 493005 | Q99816; active means well fitted inhibition curve with a large enough effect in the main read-out, with a control signal flat, not every such curve was filed as active; inconclusive means small, poorly fitted or top-dose-only effect, or effect the other way, or a change in a side signal; inactive means no such curve, though single readings can be large or run the other way; further: potency means the concentration at half of the fitted maximal effect; % of control where 0% means no effect
Target sequence (Q99816 whole entry, looked up): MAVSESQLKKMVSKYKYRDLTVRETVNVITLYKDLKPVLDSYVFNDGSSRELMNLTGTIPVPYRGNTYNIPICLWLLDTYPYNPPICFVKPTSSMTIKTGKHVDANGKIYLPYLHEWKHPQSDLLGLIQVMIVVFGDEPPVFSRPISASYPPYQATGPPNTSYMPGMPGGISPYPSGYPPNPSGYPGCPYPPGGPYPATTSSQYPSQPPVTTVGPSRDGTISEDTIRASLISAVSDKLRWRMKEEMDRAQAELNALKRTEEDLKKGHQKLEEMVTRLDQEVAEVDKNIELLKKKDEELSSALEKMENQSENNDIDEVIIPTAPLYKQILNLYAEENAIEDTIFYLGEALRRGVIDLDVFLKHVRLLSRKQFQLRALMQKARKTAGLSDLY
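Compounds were pin-transferred onto Tsg101 binding domain (10 uM final) in HEPES pH 7.5 buffer, then FITC-PTAP peptide was added at 50 nM final. After 20 min at RT, polarization reported peptide displacement across a qHTS concentration series.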
Apoferritin bind: binds horse apoferritin like a general anesthetic | P02791 | 0.074% of 350,000 active | AID 485281 | apoferritin/1-aminoanthracene competitive binding, fluorescence | Potency, µM (top dose mostly 77.5 µM), without a hit: at the top dose activity change, negative = displacement, actives largely listed as inhibitors; further: potency means the concentration at half of the fitted maximal effect; on the % scale 0 is the no-effect control and ±100 the full control effect; nearly all actives have a fitted effect of over 20% in size
Target sequence (P02791 2-175 limits assumed): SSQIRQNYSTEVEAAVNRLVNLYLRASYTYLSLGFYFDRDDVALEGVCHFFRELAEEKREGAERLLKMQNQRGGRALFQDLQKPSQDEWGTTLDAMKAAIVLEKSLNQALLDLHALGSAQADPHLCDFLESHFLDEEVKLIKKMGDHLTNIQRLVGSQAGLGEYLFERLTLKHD
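Apoferritin-based anesthetic binding model; compound displacement of fluorescent 1-AMA measured as endpoint fluorescence after 10 minutes at room temperature, scaled to free-ligand and complex controls.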
S-ASM inh: human S-ASM enzyme inhibition | P17405 | placental ASM, HMU-PC fluorogenic substrate, 60 min | Potency, µM (titrated, usually from 57.5 µM), inactives show top-dose activity change, negative = inhibition, usual class: inhibitors | 0.006% of 340,000 active; further: potency means the concentration at half of the fitted maximal effect
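Fluorescence read-out (Ex 386 nm, Em 447 nm) after stopping the reaction at pH 10. Enzyme: ASM from human placenta; substrate HMU-PC0, 9 uM final; 60 min, 37 °C. Compound preincubation 10 min, ambient temperature.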
TSHR antag: blocks TSH signaling through the human TSH receptor | activity change, negative = inhibition, % at 11.5 µM | TSHR-expressing cells, TSH-stimulated cAMP HTRF, 2 h; active compounds read low | P16473 | 0.2% of 330,000 active;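 active means activity change below a set negative limit, meaning inhibition stronger than a set level, cut at about -70% in these data; inconclusive means activity change between two set negative limits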; further: on the % scale 0 is the no-effect control and ±100 the full control effect
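Antagonism was scored as loss of TSH-driven cAMP in TSHR cells, stimulated with 4nM TSH (EC80) for 2 hours at 37 deg C and detected by homogeneous HTRF competition immunoassay.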
The depositor's hits bear a star; i = inactive; ? = inconclusive; . = no result shown. Sampled rows, rich in hits. Any-hit rate of the full collection: about 1.2%. Unless noted, the call rests on the fitted dose curve; in most records, active means well fitted curve in the direction sought with a large enough effect; inconclusive means small, poorly fitted or top-dose-only effect, or another doubt; inactive means no such curve, though single readings can be large; an effect the other way counts as inactive or inconclusive.

SMILES	BRCA1 expr up	TSG101-PTAP inh	Apoferritin bind	S-ASM inh	TSHR antag
COc1ccc(NC(=O)Cn2cnc3sc(C)c(S(=O)(=O)N4CCOCC4)c3c2=O)cc1Cl	-15.2%	-4.1%	-2.3%	-13.9%	1.2
CCCCOc1ccc(C2CCC(C(C)=O)C(C)C2)cc1 (stereo not given)	10µM*	-5.9%	-10.2%	-8.8%	1.3
Cc1ccccc1NC(=O)c1cc(=O)c2ccccc2o1	45.1%	0.0%	-9.2%	-0.3%	2.4
C/C=C/C/C=C/CCC(=O)[C@H]1O[C@H]1C(N)=O	.	.	-22.4%	.	.
COc1cccc(/C=N/NC(=O)c2[nH]nc3c2CCc2ccccc2-3)c1	-56.0%	0.1%	5.4%	-17.3%	0.6
COCC(=O)n1nc(-c2ccc(C)cc2)nc1NCc1ccc(F)cc1	10µM*	0.2%	-8.3%	-0.5%	-7.7
CCOC(=O)C1OC1C(=O)NC(CC(C)C)C(=O)NCCC(C)C (stereo not given)	.	.	-5.5%	.	.
COc1ccc(CNc2nc(NCc3ccc(OC)cc3)c3ncn(C4CCCCC4)c3n2)cc1	.	.	166.7%	.	.
O=C(N/N=C/c1c[nH]c2ccccc12)c1ccccc1	10µM*	-3.4%	-2.2%	1.2%	1.0
COc1ccc2[nH]c(-c3ccccc3)cc2c1	3.55µM*	-5.0%	-3.5%	-12.7%	-24.0
Cc1nc2ccccc2nc1N/N=C/c1ccc(O)cc1	7.94µM*	-1.1%	-9.0%	-7.0%	-1.6
COc1ccccc1OCC(=O)Nc1sc2c(c1C(N)=O)CCC2	5.01µM*	-1.5%	.	1.2%	6.8
CN(C)S(=O)(=O)c1cccc(NC(=O)COC(=O)c2cc3ccccc3oc2=O)c1	10µM*	0.4%	-11.6%	0.3%	12.3
CN(C)c1nc2ccc(OCCN3CCCCC3)cc2s1	11.2µM*	-2.5%	-12.2%	1.5%	-2.5
O=S(=O)(c1cccnc1)N1CCN(c2nc(-c3cccs3)nc3ccccc23)CC1	20.8%	.	.	.	.
COc1cccc2c1OCC(C(=O)Nc1nccs1)=C2	4.47µM*	0.1%	0.0%	-4.6%	-1.6
COc1cccc(NC(=O)Nc2ccc3c(c2)nnn3C)c1	7.94µM*	-5.3%	0.5%	1.2%	-1.5
CCCCOc1ccc(NC(=O)C(=O)NCCCn2ccnc2)cc1	-56.2%	1.8%	?	2.6%	0.0
COc1cccc(NC(=O)NCc2ccccc2Cl)c1	12.6µM*	1.3%	.	2.3%	.
N=C1S/C(=C\c2ccccc2F)C(=O)N1c1ccc(F)cc1	-6.9%	-8.0%	-5.8%	-2.2%	14.2
O=C1c2ccccc2C(=O)N1CCc1c[nH]c2ccccc12	2.24µM*	-1.5%	?	-9.0%	-5.3
N=C1S/C(=C\c2cn[nH]c2-c2ccc(F)cc2)C(=O)N1c1ccccc1F	7.08µM*	5.0%	-2.4%	0.1%	-21.3
COc1ccc(NC(=O)c2cc(OCCCN(C)C)nn2Cc2ccccc2)cc1	.	.	-13.8%	.	.
COc1cccc(-c2csc(N3CCC(C(N)=O)CC3)n2)c1	.	.	.	.	-11.1
Cn1nnc2cc(C(=O)Nc3ccccc3)ccc21	7.08µM*	2.0%	-1.7%	1.3%	-3.1
SMILES	BRCA1 expr up	TSG101-PTAP inh	Apoferritin bind	S-ASM inh	TSHR antag
Cc1ccc(Nc2nc(C)cs2)cc1	2.51µM*	-1.0%	?	0.0%	-19.2
CSc1ccccc1-c1nnc(-c2ccc(Cl)cc2Cl)o1	7.94µM*	-4.2%	-12.3%	1.8%	2.2
Nn1c(SCC(=O)Nc2cccc(F)c2)nnc1C1CCCCC1	-0.8%	-2.7%	8.91µM*	3.0%	-9.1
O=C(Nc1nnc(CC2=CCCCC2)s1)c1cccs1	6.31µM*	3.2%	-9.8%	0.3%	-9.9
Cc1nn(C)cc1C(C)NC(=O)c1cc(COc2c(F)cccc2F)on1 (stereo not given)	-0.6%	1.0%	4.5%	-2.9%	11.9
COc1ccc(CCNC(=O)c2ccc3c(c2)OCCO3)cc1	?	-1.4%	-11.6%	3.4%	-1.3
NC(N)=Nc1nc(C2COc3ccccc3O2)cs1 (stereo not given)	?	-2.4%	-23.5%	-0.8%	-10.0
CC1Cc2ccccc2C[N+]1(C)CC(=O)c1ccc(I)cc1 (stereo not given)	0.0%	.	.	.	.
NC(N)=NCCC[C@H](N)C(=O)N1CCC[C@H]1C(=O)N1CCC[C@H]1C(=O)NCC(=O)N[C@@H](Cc1ccccc1)C(=O)N[C@@H](CO)C(=O)N1CCC[C@H]1C(=O)N[C@@H](Cc1ccccc1)C(=O)O	.	.	-0.1%	.	.
CN1CCN(c2nc3c(=O)[nH]c(N)nc3n2C2OC(CO)C(O)C2O)CC1 (stereo not given)	17.3%	.	.	.	.
CCc1ccc(Oc2cc(C)nc(N)n2)cc1	3.16µM*	-2.9%	-6.2%	0.2%	-0.9
